# Source: PubChem BioAssay AID651863 (Broad Institute, 2012)
# Results with a measured potency or affinity are listed apart. Unmarked numbers belong to inactive results. Active and inactive are the calls of the source.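 The calls were made as follows: active = compounds whose fitted half-maximal cell-killing dose is at most twice the top tested dose; inconclusive = flat curve with 30 to 70 percent signal loss, or poor fit; inactive = the rest.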
# Assay: HEK293T cell cytotoxicity, dose response, cytotoxicity control, luminescence plate reader, powder samples, set 4 (AID 651863)
# Settings: HEK293T viability, CellTiter-Glo ATP luminescence, 48 h; series mostly up to 26 µM; activity change, negative = cytotoxicity: at the top concentration
Structure (SMILES),"activity change, negative = cytotoxicity",outcome
Cc1cc(C)c(S(=O)(=O)Nc2nc(N(C)C)nc3ccccc23)c(C)c1,-0.85%,
O=S(=O)(Nc1nc(NCC2CCCCC2)nc2ccccc12)c1ccccc1,14.8%,
COC(=O)[C@@H]1CCCC[C@@H]1C(=O)N1CCc2ccccc2[C@@H]1CN1C(=O)c2ccccc2C1=O,12.2%,
O=C(NC[C@@H]1c2ccccc2CCN1C(=O)[C@@H]1CCCC[C@@H]1C(=O)O)c1ccc(CCl)cc1,30%,
O=C(O)[C@H]1CCCC[C@H]1C(=O)N1CCc2ccccc2C1 (racemic),24.1%,
O=C(O)CC(=O)N1CCc2ccccc2C1CN1C(=O)c2ccccc2C1=O (configuration not stated),-4.51%,
O=C1c2ccccc2C(=O)N1CC1=NCCc2ccccc21,10.7%,
O=C1c2ccccc2C(=O)N1C[C@@H]1c2ccccc2CCN1C(=O)C1CCCCC1,13.3%,
O=C1c2ccccc2C(=O)N1CC1c2ccccc2CCN1C(=O)Cc1ccccc1 (configuration not stated),0.765% [at 6 µM],
O=C(O)C1CCCCC1C(=O)N1CCc2ccccc2C1CN1C(=O)c2ccccc2S1(=O)=O (configuration not stated),13%,
Cc1ccc(S(=O)(=O)NNc2nc(N3CC(O)CC3C(=O)O)nc3ccccc23)cc1 (configuration not stated),2.02%,
C[C@@H](NC(=O)C1CCCC[C@H]1C(=O)O)c1ccccc1 (mixture of isomers),-3.21%,
CC(C)CNc1nc(NS(=O)(=O)c2ccccc2)c2ccccc2n1,11.1%,
O=C1c2ccccc2C(=O)N1C[C@@H]1c2ccccc2CCN1C(=O)OCc1ccccc1,-10.3%,
Cc1ccc(S(=O)(=O)Nc2cc(C(C(=O)OC(C)C)C(=O)C(F)(F)F)c(O)c3ccccc23)c(C)c1 (configuration not stated),5.36%,
Cc1ccccc1S(=O)(=O)Nc1cc(C(C(=O)OC(C)C)C(=O)C(F)(F)F)c(O)c2ccccc12 (configuration not stated),-9.77%,

Structure (SMILES),"activity change, negative = cytotoxicity",outcome
Cc1ccc(S(=O)(=O)NNc2nc(C(C(=O)OC(C)C)C(=O)C(F)(F)F)nc3ccccc23)cc1 (configuration not stated),-4.99%,
Cc1cc(C)c(S(=O)(=O)Nc2cc(C(C(=O)OCc3ccccc3)C(=O)OCc3ccccc3)c(O)c3ccccc23)c(C)c1,13%,
O=C(O)[C@H]1CCCC[C@H]1C(=O)N1CCC2=C(CCCC2)C1CN1C(=O)c2ccccc2C1=O (some centres not stated),,inactive
O=C(O)C1CCCCC1C(=O)N1CCc2ccccc2C1c1ccccc1 (configuration not stated),-4.71%,
O=C(O)C1CCCCC1C(=O)NCC1c2ccccc2CCN1C(=O)Cc1ccccc1 (configuration not stated),-0.049%,
O=C(Oc1cc(CN2C(=O)c3ccccc3C2=O)c2ccccc2[n+]1[O-])c1cccc(Cl)c1,13.3%,
C[C@H](NC(=O)C1CCCC[C@H]1C(=O)O)c1ccccc1 (mixture of isomers),21.3%,
O=C(O)[C@H]1CCCC[C@H]1C(=O)N1CCc2ccccc2[C@H]1CNS(=O)(=O)c1ccccc1,-3.07%,
COC(=O)C1CCCCC1C(=O)N1CCc2ccccc2C1CN1C(=O)c2ccccc2C1=O (configuration not stated),22.2%,
O=C(NC[C@@H]1c2ccccc2CCN1C(=O)[C@@H]1CCCC[C@@H]1C(=O)O)c1ccccc1,6.54%,
O=C(NCCO)c1ccccc1C(=O)NC[C@@H]1c2ccccc2CCN1C(=O)C1CCCCC1C(=O)O (some centres not stated),-7.16%,
CCOC(=O)C(C(=O)OCC)c1cc(CN2C(=O)c3ccccc3C2=O)c2ccccc2n1,-6.23%,
O=C(O)CCCC(=O)N1CCc2ccccc2C1CN1C(=O)c2ccccc2C1=O (configuration not stated),15.4%,
O=C(O)Cc1ccccc1C(=O)N1CCc2ccccc2[C@H]1CN1C(=O)c2ccccc2C1=O,2.94%,
COc1ccccc1CCNC(=O)[C@@H]1c2ccccc2CCN1C(=O)C1CCCCC1C(=O)O (some centres not stated),,inactive
O=C(NC[C@@H]1c2ccccc2CCN1C(=O)[C@@H]1CCCC[C@@H]1C(=O)O)c1ccc(CN2CCOCC2)cc1,21.5%,
